Laboratory results published in ChEMBL document CHEMBL3988442, “University of Dundee, Small-Polar-MMV Screening Library” (2021).
About 13,000 (27%) of roughly 48,000 compounds showed an effect of 50% or more. This is one part of the list.

System: Wolbachia pipientis
Test: Anti-Wolbachia Cell-Based Screen
Assay type: functional
Design: scale not given: in the data most compounds retested in dose-response had high values
Conditions: 5 µM

SMILES	Percent Effect [%]
CC(C)(C)NC(=O)c1cnc2n1CCCC2	-4.757
COCC(=O)N1CC[C@@H]2CN(Cc3ccccc3)S(=O)(=O)[C@@H]2CC1	-9.3
CO[C@@H]1CCN(Cc2ccc(C)o2)[C@H]1Cc1ccccc1.O=C(O)C(F)(F)F	10.3
O=C(Nc1cccnc1)Nc1ccn(CC(F)F)n1	-6.683
Cc1nn(C)c2c(N(C)Cc3ccco3)nc(C3CC3)nc12	91.93
O=C(O)C(F)(F)F.O=C(O)C(F)(F)F.O=C(O)c1c(-c2ccncc2)ncc2c1CCN(C1CCOC1)C2 (centres undefined)	-10.9
COc1ccc(F)cc1-c1ccccc1CC1(C(=O)O)CCOCC1	118.1
CN(C)S(=O)(=O)c1csc(C(=O)N2CCSCC2)c1	-1.993
CC(C)NC(=O)O[C@H]1COCCN(c2nc3ccccc3s2)C1	11.5
Cc1nc(CN(CCS(C)(=O)=O)C(C)C)cs1	-0.8172
CCN1CCC2(CCN(Cc3nccs3)CC2)C1=O.O=C(O)C(F)(F)F	-3.246
Cc1nsc(N2CCN(CC(=O)NCc3cccnc3)CC2)n1	1.2
CN1CCN(C(=O)c2ncn3c2CN(C)S(=O)(=O)c2ccccc2-3)CC1.O=C(O)C(F)(F)F	82.4
O=C(c1ncoc1-c1ccco1)N(Cc1ccco1)CC1CCCO1 (centres undefined)	1.49
CCN1CCCc2cc(CN3CCc4c(nc(C)[nH]c4=O)C3)ccc21	149.4
CN(CCSc1ccccc1)C(=O)c1cn2c(n1)CNCC2	-0.3479
Cc1noc([C@@]23CCO[C@@H]2CCN(C(=O)CN(C)C)C3)n1	5.284
O=C(Cc1ccccc1)N1CCC2(CC1)CC(Nc1cnccn1)CO2 (centres undefined)	117.3
CCNC(=O)[C@@H]1C[C@@H](NC(=O)c2cccnc2O)CN1Cc1ccsc1	9.29
COc1cc(C(=O)N2CCC(c3n[nH]c(C4CC4)n3)CC2)ccc1C	15.65
CCn1ccnc1CNc1nccc(-c2c(C)nn(C)c2C)n1	-9.163
Oc1ccccc1-c1cc(-c2nc(C3CC3)n[nH]2)[nH]n1	-8.043
CN(Cc1ccsc1)C(=O)CN1CCc2c(ncn2C)C1	-3.155
C[C@@H]1CN(C(=O)CCc2nncn2C)CC[C@@]1(O)C1CCC1	-5.246
CCN(c1ccc(C(=O)N2CCC(C)CC2)cc1)S(=O)(=O)CC	137.9
O=C(c1ccc(S(=O)(=O)NCC(F)F)cc1)N1C[C@H]2CNC[C@H]2C1	19.64

SMILES	Percent Effect [%]
CN(C)CCn1c([C@H]2CCCO2)cc2cccnc21	104.2
CC1CCN(C(=O)c2cn(-c3cc(N4CCOCC4)ncn3)cn2)CC1	4.259
O=C(NCC1CC[C@@H]2[C@@H]1OCCN2Cc1cccs1)c1ccco1.O=C(O)C(F)(F)F (some centres undefined)	0.6461
CC(=O)N1CCN(C[C@H]2CC[C@@H](Cc3ccc4c(c3)OCO4)O2)CC1	6.248
CS(=O)(=O)NCCCN1CCCCC1c1cc2ccccc2[nH]1 (centres undefined)	5.136
COc1ccc2c(c1)CCCN2C(=O)c1cccc(N(C)C)c1	-8.665
CCc1nc(CCNC(=O)NC2CC2)sc1C	2.732
COc1ccccc1C(O)Cn1cc(C(=O)NCc2ccco2)nn1 (centres undefined)	-0.6679
CN(C)C(=O)c1c[nH]nc1-c1ccc(CNC(=O)c2cnccn2)cc1	109.4
Cc1nnc2ccc(NCC3(N4CCCCC4)CCOCC3)nn12	-7.148
C[C@H](O)CNc1cc(-c2ccncc2)ncn1	115
CN(Cc1ccccc1NCc1cscn1)C(=O)c1cccs1	-0.6624
OCCN1CCN(Cc2cnc3c(-c4ccccc4)cnn3c2)CC1	-3.434
CC(C)(C)Cc1noc2ncc(C(=O)N3CCC3)cc12	-0.07347
CCc1cc(CNC(=O)N(C2CC2)C(C)c2ccco2)[nH]n1 (centres undefined)	-14.67
Cc1ccc(NS(=O)(=O)c2ccc(C#N)cc2)c(CN(C)C)c1	3.683
Cc1cc(NCC(=O)N(C)C(C)c2cccs2)c(C(N)=O)cc1F (centres undefined)	-3.325
CN(C)c1ncc(NS(=O)(=O)c2ccc(OC(F)(F)F)cc2)cn1	123.3
Cc1ccccc1C(C(=O)NCc1nc(-c2ncccn2)no1)N(C)C (centres undefined)	-2.983
CC(=O)N1CCC2(CC1)CN(C)CC[C@H]2C(F)(F)F.Cl	-1.973
Cc1c(C(=O)NC2CC(C)(C)NC(C)(C)C2)cnn1-c1ccc(F)cc1	-13.93
CCc1cc(NCCNc2cccnc2)n2nccc2n1	-9.581
COC(=O)N1CCCC(C(=O)Nc2ccccc2CN2CCCC2)C1 (centres undefined)	22.7
CN1CCC(c2cccc(CCC(=O)NCC(N)=O)n2)CC1	102.3
COCCc1noc(-c2ccc(-c3cc[nH]n3)nc2)n1	6.666
Cc1cccc(-n2ncc(C(=O)N3CCn4c(C)nnc4C3)c2C)c1	-8.447

SMILES	Percent Effect [%]
CCn1cc(S(=O)(=O)NC(CO)Cc2ccccc2)cn1 (centres undefined)	-18.17
CC(C)CN1CCCn2nc(CNC(=O)CCN)cc2C1	-4.677
O=C(O)c1cc(-c2cn[nH]c2)cc(S(=O)(=O)N2CCSCC2)c1	-7.646
FC(F)(F)c1cccc(C2(CNCc3ccncc3)CCOCC2)c1	-7.872
CC(C)c1nnc(N2C[C@@H]3CC[C@H](C2)N(CC2CCC2)C3)s1	78.31
O=C1NCCN(C(=O)CN2CCOC2=O)C1c1cccc(F)c1 (centres undefined)	1.4
CC(C1CCN(Cc2ccc(N(C)C)nc2)CC1)N(C)C (centres undefined)	14.62
COCCC(=O)NCCc1nc(N(C)C)ncc1-c1ccncc1	140.1
CC(C)OCCSc1nnnn1C1CCOCC1	-9.456
CC(=O)N(C)CCc1nc(-c2cc(C(N)=O)co2)cs1	-0.5467
CC(C1CCN(Cc2cnn(C)c2C2CC2)CC1)N(C)C (centres undefined)	-2.941
Cc1cc(N2CCN(C(=O)c3cn(C)c4ccccc34)CC2)nc(C)n1	1.104
CC1CCN(S(=O)(=O)NC(C)Cc2ccco2)CC1 (centres undefined)	1.293
CCC(C)N(Cc1ccncc1)C(=O)CCSC (centres undefined)	-18.32
CS(=O)(=O)NC[C@]12COC[C@H]1CN(C(=O)c1ccoc1)C2	-2.074
Cn1cnnc1C1CCN(C(=O)c2cc(-c3ccccc3)on2)CC1	84.11
Cc1cc2cc(CNC3CCN(S(C)(=O)=O)CC3)oc2cc1C	-4.149
COc1cccc2c1N(CC(=O)Nc1ccc(Br)cn1)CCC2	-18.77
CC(C)c1nc(Cn2cncn2)n(-c2ccccn2)n1	-15.87
Cc1ccc(C(=O)N(CC(=O)O)CC(C)C)cc1F	102.6
CC(c1ccco1)N(C(=O)Cn1nc2n(c1=O)CCCCC2)C1CC1 (centres undefined)	105.1
O=C1NCCCc2[nH]c(Cc3ccc(F)cc3)nc21	-3.55
CCn1cc(S(=O)(=O)N2CCC3(CCCN(CC4CCC4)C3=O)C2)cn1 (centres undefined)	-1.219
Brc1cc2c(cc1CN1CCC(N3CCCCC3)CC1)OCCO2	-3.138
O=C(CNC(=O)Nc1c(F)cccc1Oc1ccccc1)NC1CC1	-0.6876
CNc1cc2c(nn1)CCN(C(=O)c1ccc3c(c1)CCC3)C2	114.4

SMILES	Percent Effect [%]
CC(C)Cc1cc(NC(=O)c2ccc(=O)[nH]n2)n(C)n1	9.079
CC(=O)c1cccc(OCCCC(=O)N(C)Cc2cnn(C)c2)c1	-7.913
O=C(NCC1CC1)C1CN(C(=O)c2ccnnc2)CC12CCOCC2 (centres undefined)	-9.874
Cc1ccc2c(c1)SCC(=O)N2CC(=O)N1CCCC1c1cc(C)on1 (centres undefined)	-2.59
CNC(=O)CCNC(=O)CCc1c(C)nc2cc(O)nn2c1C	99.53
Cc1cc(N(Cc2cccs2)C2CC2)n2nc(C(F)(F)F)nc2n1	103
O=S(=O)(Cc1nc(C2CC2)no1)c1ccccc1F	-2.004
O=C1c2cccnc2OC(CN2CCOCC2)CN1CC1CC1 (centres undefined)	142
Cn1ccc2c(ccn2CC(=O)Nc2ccc(Br)cc2)c1=O	150.6
c1cnc(N2CCC(NCc3cnc(C4CCC4)s3)CC2)nc1	3.36
CCc1cc(N[C@H]2CC[C@H](O)CC2)n2nc(C)c(C)c2n1	-14.47
Cc1cccc(S(=O)(=O)N2C[C@@H]3C[C@@H](c4nc(C)no4)O[C@@H]3C2)c1	113.1
Cn1cnc(-c2ccc(F)cc2)c1NC(=O)CCNC(=O)C(C)(C)C	-6.706
CC(C)(C)c1noc(OCC(=O)NCC(F)(F)F)n1	4.463
Cc1nn(C)c(C)c1C1CCCN1Cc1nc(N)c2ccccc2n1 (centres undefined)	120.3
CCCc1n[nH]c(C2CN(CCn3cccn3)CCO2)n1 (centres undefined)	-0.7272
CC1(C)COCCN1C(=O)CCc1nc(-c2ccccn2)no1	-0.8567
CCNc1ncc(C(=O)N2CCc3c(nc(C)nc3N(C)C)C2)cn1	95.13
Cc1csc(CNC(=O)N2CCCC(c3nncn3C)C2)n1 (centres undefined)	102.5
Cc1occc1CNC(=O)N(CCCO)C1CCc2ccccc21 (centres undefined)	-0.08809
Cc1nn2c(N3CCS(=O)(=O)CC3)cc(-c3ccccc3)nc2c1C	-7.306
CCCN1CCCC2(CCN(Cc3cncn3C3CCCC3)C2)C1=O (centres undefined)	1.607
Cn1cnnc1C1CCCN(C(=O)NCc2ccccn2)C1 (centres undefined)	107.2
NC(=O)c1c[nH]nc1NC(=O)c1cccc(Cl)c1	101.4
CCC(C)NC(=O)c1ccc(CNC(=O)CC(C)(C)C)cc1 (centres undefined)	3.529
CNC(=O)Cn1cc(C#N)c(=O)c2cc(Br)ccc21	-8.636
